Experimental data reported in publication PMC7155171, “Probing the Open Global Health Chemical Diversity Library for Multistage-Active Starting Points for Next-Generation Antimalarials” (ACS Infectious Diseases, 2020).

test system: HepG2-A16-CD81 hepatocytes; parameters: Uninfected hepatocyte viability, CellTiter-Glo luminescence; details: cytotoxicity primary screen, inhibitor

Compound | HepG2 toxicity primary screen (10uM): inhibition % (n=1) [%]
Cc1cccc(C2N3CCC4(CC3)c3[nH]c5ccccc5c3CCN24)n1 (centres unmarked) [DDD01058402] | 8.06
Cc1[nH]n(-c2ccccc2)c2nc(C(C)(C)CN3CCN(C)CC3)nc1-2 [DDD01252143] | -2.13
Cc1ccccc1CN(C)C(=O)CCC1=NC(=C2N=CN=N2)NO1 [DDD01062116] | -42.09
COc1ccc(-c2c(C(C)C)nn3c(N)c(C#N)nnc23)cc1 [DDD01035184] | -12.2
CCc1cc(=O)n2nc(C3CCCN3C(=O)c3ccccn3)cc2[nH]1 (centres unmarked) [DDD01057178] | -0.805
COc1cc2c(cc1-c1nc3c[nH]n(C(C)C4CC4)c-3n1)OCO2 (centres unmarked) [DDD01244142] | 4.82
Cc1[nH]n(C2CCS(=O)(=O)C2)c(=O)c1Cc1ccccc1Cl (centres unmarked) [DDD01026964] | -45.665
COCC(=O)Nc1[nH]nc2c1c(C)nn2Cc1cccc(OC)c1 [DDD01063147] | -11.7
CCn1[nH]cc2nc(-c3ccc(OC)c(COC)c3)nc1-2 [DDD01253750] | 6.34
Cc1ccc(CN2CCc3c([nH]c4cc(C5CC5)nn4c3=O)C2)s1 [DDD01058491] | -3.69
Cc1cc(=O)n(-c2ccc3nnc(C)n3n2)[nH]1 [DDD01038570] | 9.24
Cc1[nH]n(-c2ccc(F)cc2)c2nnc(N)c1-2 [DDD01065623] | 13.6
Cc1[nH]n(Cc2ccc(F)cc2)c2nnc(N)c1-2 [DDD01012470] | 1.11
CCC(=O)Nc1[nH]nc2c1c(C)nn2Cc1cccc(OC)c1 [DDD01063148] | -9.24
